Data published in the supplement of paper PMC5641865, “A screen for kinase inhibitors identifies antimicrobial imidazopyridine aminofurazans as specific inhibitors of the Listeria monocytogenes PASTA kinase PrkA” (The Journal of Biological Chemistry, 2017).
Where “and” joins values, the source holds several entries; their conditions need not be identical. Equal values may be shown once. ± gives the standard deviation of the averaged measurements.

Test system: Listeria monocytogenes 10403S
Test: growth inhibition relative to ceftriaxone-alone control; higher = stronger potentiation of ceftriaxone growth inhibition
Details: 10 µM; ceftriaxone 1 ug/ml; 12 h
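Also: End-point A600 read in BHI broth at 37 °C with 2% DMSO, inhibition computed as (1 − OD with compound plus ceftriaxone ÷ OD with ceftriaxone only) × 100.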

Row | Compound | growth inhibition
1 | Nc1nccc(-c2c(-c3ccc(F)cc3)ncn2C2CCNCC2)n1 | 2.49 ± 6.8%
2 | O=C1NCCc2[nH]c(-c3ccncc3)cc21 | 22.8 ± 14%
3 | Cc1cccc(-c2[nH]c(C(C)(C)C)nc2-c2ccc3nccnc3c2)n1 | 9.73 ± 13%
4 | O=C(NC1CCNCC1)c1n[nH]cc1NC(=O)c1c(Cl)cccc1Cl | 13.4 ± 5.9%
5 | COc1cc(C=NNc2ncnc3c2cnn3-c2ccccc2)ccc1O | 3.9 ± 5.4%
6 | COc1ccc2c3n(c(=NC(=O)c4cccnc4)nc2c1OC)CCN3 | -0.968 ± 4.8%
7 | COc1cc(/C=N/Nc2ncnc3[nH]ncc23)ccc1O | 6.52 ± 10%
8 | Nc1nc(N)c2nc(-c3cccc(O)c3)c(-c3cccc(O)c3)nc2n1 | 63 ± 19%
9 | COc1cc2c(cc1Nc1nc(Nc3cccc(F)c3C(N)=O)c3cc[nH]c3n1)N(C(=O)CN1CCN(C(C)C)CC1)CC2 | -7.97 ± 11%
10 | CO[C@H]1C[C@@H]2CC[C@@H](C)[C@@](O)(O2)C(=O)C(=O)N2CCCC[C@H]2C(=O)O[C@H]([C@H](C)C[C@@H]2CC[C@@H](O)[C@H](OC)C2)CC(=O)[C@H](C)/C=C(\C)[C@@H](O)[C@@H](OC)C(=O)[C@H](C)C[C@H](C)/C=C/C=C/C=C/1C [Rapamycin (Sirolimus)] | 30.2 ± 26%
11 | Cc1cc(O)cc(C)c1/C=C/c1cncc(C(=O)N(C)C)c1 | -3.75 ± 3.3%
12 | C[C@@H]1CCN(C(=O)CC#N)C[C@@H]1N(C)c1ncnc2[nH]ccc12 | 11.4% and 15.6%
13 | NS(=O)(=O)c1ccc(N/N=C2\C(=O)Nc3ccc(C(=O)NCc4ccncc4)cc32)cc1 | -9.46 ± 18%
14 | CCC(=O)Nc1ccc(C)c(-c2ccc(C(=O)NCC3CC3)cc2)c1 | -2.46 ± 1.9%
15 | COC(=O)Nc1nc2ccc(Oc3ccc(NC(=O)Nc4cccc(Cl)c4)cc3)cc2[nH]1 | -4.18 ± 4.6%
16 | CO[C@H]1C[C@@H]2CC[C@@H](C)[C@@](O)(O2)C(=O)C(=O)N2CCCC[C@H]2C(=O)O[C@H]([C@H](C)C[C@@H]2CC[C@@H](OC(=O)C(C)(CO)CO)[C@H](OC)C2)CC(=O)[C@H](C)/C=C(\C)[C@@H](O)[C@@H](OC)C(=O)[C@H](C)C[C@H](C)/C=C/C=C/C=C/1C [Temsirolimus (Torisel)] | 19.8 ± 59%
17 | CS(=O)(=O)CCNCc1ccc(-c2ccc3ncnc(Nc4ccc(OCc5cccc(C(F)(F)F)c5)cc4)c3c2)o1 | -9.85 ± 16%
18 | Cc1ccc(-n2nc(C(C)(C)C)cc2NC(=O)Nc2ccc(OCCN3CCOCC3)c3ccccc23)cc1 [BIRB 796 (Doramapimod)] | 10.5 ± 14%
19 | Nc1nc(N)c2nc(-c3cccc(O)c3)cnc2n1 | 8.99 ± 4.4%

Row | Compound | growth inhibition
20 | CS(=O)(=O)CCNCc1ccc(-c2ccc3ncnc(Nc4ccc(OCc5ccccc5)c(Br)c4)c3c2)o1 | -2.35 ± 3.3%
21 | Cc1csc(-c2nnc(Nc3ccc(Oc4ncccc4-c4ccnc(N)n4)cc3)c3ccccc23)c1 | 64 ± 34%
22 | CCc1cnn2c(NCc3ccc[n+]([O-])c3)cc(N3CCCC[C@H]3CCO)nc12 | -2.28 ± 10%
23 | Cc1nc(-c2ccccc2)n2nc(NCCCN3CCOCC3)ncc12 | 0.025 ± 1.1%
24 | Cc1cc2c(F)c(Oc3ncnn4cc(OC[C@@H](C)OC(=O)[C@H](C)N)c(C)c34)ccc2[nH]1 | 100.2 ± 0.95%
25 | COc1cc2c(cc1Nc1nc(N3CCc4ccccc43)c3cc[nH]c3n1)N(C(=O)CN(C)C)CC2 | 7.28 ± 0.39%
26 | COc1cc2nccc(Oc3ccc(NC(=O)Nc4cc(C)on4)c(Cl)c3)c2cc1OC [Tivozanib (AV-951)] | 23.7 ± 1.2%
27 | COc1ccc2ncn(-c3cc(O[C@H](C)c4ccccc4Cl)c(C(N)=O)s3)c2c1 | 1.82 ± 0.29%
28 | CS(=O)(=O)N1CCN(Cc2cc3nc(-c4cccc5[nH]ncc45)nc(N4CCOCC4)c3s2)CC1 | 25.2 ± 21%
29 | FC(F)(F)c1cccc(-c2nn3ncccc3c2-c2ccnc(Nc3ccc4c(c3)OCCO4)n2)c1 | -5.79 ± 1.8%
30 | CCc1nccc2c1nc(-c1nonc1N)n2CC | -8.48 ± 4.8%
31 | CCN(CC)CCNC(=O)c1c(C)[nH]c(/C=C2\C(=O)Nc3ccc(F)cc32)c1C [Sunitinib Malate (Sutent)] | 73.6 ± 12%
32 | COc1cc(C=NNc2ncnc3c2cnn3Cc2ccccc2)ccc1O | -10.8 ± 3.7%
33 | O=C1NC(=O)/C(=C/c2ccc3nccc(-c4ccncc4)c3c2)S1 | 19.4 ± 3.5%
34 | CC1=C(C(=O)Nc2ccc3[nH]ncc3c2)C(c2ccc(F)cc2)NC(=O)N1 (stereo not drawn) | 2.29 ± 1.7%
35 | Cc1ccc(F)c(NC(=O)Nc2ccc(-c3cccc4[nH]nc(N)c34)cc2)c1 [Linifanib (ABT-869)] | 29.9 ± 19%
36 | Cc1ccc2c(c1)/C(=N/Nc1ccc(S(N)(=O)=O)cc1)C(=O)N2 | 2.4 ± 3.2%
37 | CC(=O)NCC(=O)N1[C@@H]2CC[C@H]1c1ccc(Nc3ncc(C(F)(F)F)c(NC4CCC4)n3)cc12 | 52 ± 46%
38 | CCNC(=O)O[C@H]1CN[C@H](C#Cc2cc3ncnc(Nc4ccc(OCc5cccc(F)c5)c(Cl)c4)c3s2)C1 | 27.1 ± 33%
